From PubChem BioAssay (Tox21)
Records with an inconclusive call do not appear. Calls of active or inactive are those of the source. Calls come from the whole dose curve; as a rule, active = well fitted curve in the direction sought with a large enough effect in the repeat runs; inconclusive = weak or mixed curves; inactive = no such curve, though single readings can be large; an effect the other way counts as inactive or inconclusive.

Tests used:
[1] = qHTS RealTime-Glo MT Cell Viability Assay in HEK293 cells - 32 hour (AID 1224868); note: top concentration of the series differs between compounds; nearly all actives have a fitted effect of over 50% in size
Outline: (§1)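 Homogeneous bioluminescent viability format in HEK293 cells (600 cells/well). Following 5 h at 37 C/5% CO2, 23 nL compound was pintooled; the signal was measured repeatedly during 40 h incubation.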

[2] = A CellTox Green Cytotoxicity Assay to monitor cytotoxicity in HEK293 cells - 0 hour (AID 1224869); note: nearly all actives have a fitted effect of over 50% in size; note: potency is the fitted concentration of half-maximal effect
Outline: (§2)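 Each value comes from one timepoint of a single continuous run in which HEK293 cells with CellTox Green were exposed to compound for up to 40 h at 37 C, dye fluorescence rising with cell death.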

[3] = qHTS RealTime-Glo MT Cell Viability Assay in HepG2 cells - 40 hour (AID 1224870); note: nearly all actives have a fitted effect of over 50% in size
Outline: (§3)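 Real-time viability: cells seeded at 600 per well together with NanoLuc and cell-permeant prosubstrate, compounds added after 5 h incubation. Luminescence tracked at 0, 8, 16, 24, 32 and 40 h of exposure.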

[4] = A CellTox Green Cytotoxicity Assay to monitor cytotoxicity in HEK293 cells - 40 hour (AID 1224871); note: nearly all actives have a fitted effect of over 45% in size; note: potency is the fitted concentration of half-maximal effect
Outline: as §2

[5] = qHTS RealTime-Glo MT Cell Viability Assay in HEK293 cells - 16 hour (AID 1224872); note: top concentration of the series differs between compounds; nearly all actives have a fitted effect of over 50% in size
Outline: as §1

[6] = qHTS RealTime-Glo MT Cell Viability Assay in HepG2 cells - 8 hour (AID 1224873); note: nearly all actives have a fitted effect of over 55% in size
Outline: as §3

[7] = qHTS RealTime-Glo MT Cell Viability Assay in HEK293 cells - 40 hour (AID 1224874); conditions: RealTime-Glo luminescence; max response: stronger effect = lower value; note: nearly all actives have a fitted effect of over 50% in size
Outline: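 qHTS format; HEK293 cells with NanoLuc/prosubstrate reagent, 37 C/5% CO2 for 5 h pre-dosing; compounds 23 nL in DMSO; luminescence at each time point reflects viable cells.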

[8] = A CellTox Green Cytotoxicity Assay to monitor cytotoxicity in HEK293 cells - 24 hour (AID 1224875); note: series mostly up to about 77 µM; nearly all actives have a fitted effect of over 45% in size
Outline: as §2

[9] = qHTS RealTime-Glo MT Cell Viability Assay in HepG2 cells - 24 hour (AID 1224867); note: nearly all actives have a fitted effect of over 50% in size
Outline: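 Cell number in HepG2 cultures estimated from NanoLuc luminescence generated by metabolic reduction of a prosubstrate by living cells. The homogeneous, nonlytic format allowed repeated reads at 0, 8, 16, 24, 32 and 40 h of compound exposure.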
% is set by controls: 0 for no effect and ±100 for the full control effect.

C=CC(=O)CCCCC
inactive: Potency [1] | Potency [2] | outcome [3] | Potency [4] | Potency [5] | outcome [6] | max response [7] -1.98% | Potency [8]

CCC(C)C(C)=O (centres undefined)
inactive: Potency [1] | Potency [2] | outcome [3] | Potency [4] | Potency [5] | outcome [6] | max response [7] 0.997% | Potency [8]

Cc1ccc(C)c([N+](=O)[O-])c1
inactive: Potency [1] | Potency [2] | outcome [3] | Potency [4] | Potency [5] | outcome [6] | max response [7] 12.1%

C=CCN1C[C@H](C(=O)N(CCCN(C)C)C(=O)NCC)C[C@@H]2c3cccc4[nH]cc(c34)C[C@H]21
inactive: Potency [1] | Potency [2] | outcome [3] | Potency [4] | Potency [5] | outcome [6] | max response [7] 0.226% | Potency [8]

C=Cc1ccc(C(C)(C)C)cc1
inactive: Potency [1] | Potency [2] | outcome [3] | Potency [4] | Potency [5] | max response [7] -0.639%

CCOC(=O)CC1(C)OCC(C)O1 (centres undefined)
inactive: Potency [1] | Potency [2] | outcome [3] | Potency [5] | outcome [6] | max response [7] 1.97% | Potency [8]

N#Cc1ccccc1O
inactive: Potency [1] | Potency [2] | outcome [3] | Potency [4] | Potency [5] | outcome [6] | max response [7] 15.1% | Potency [8]

O=Cc1cc2ccccc2o1
inactive: Potency [1] | Potency [2] | outcome [3] | Potency [4] | Potency [5] | max response [7] -1.57% | Potency [8]

CCCCCC/C=C/C(=O)OC
inactive: Potency [1] | Potency [2] | outcome [3] | Potency [5] | outcome [6]

O=C(O)c1cc2ccccc2nc1C(=O)O
inactive: Potency [1] | Potency [2] | outcome [3] | Potency [4] | Potency [5] | outcome [6] | max response [7] -2.29%

CCC(C)C(=O)OCCc1ccccc1 (centres undefined)
inactive: Potency [1] | Potency [2] | outcome [3] | Potency [5] | outcome [6] | max response [7] -0.807% | Potency [8]

CN(C)CC/C=C1/c2ccccc2COc2ccc(CC(=O)O)cc21
inactive: Potency [2] | Potency [8]

CCCCCC(C)O (centres undefined)
inactive: Potency [1] | Potency [2] | outcome [3] | Potency [4] | Potency [5] | outcome [6] | max response [7] 6.06%

O=C1NC(c2ccccc2)(c2ccccc2)C(=O)N1COP(=O)(O)O
inactive: Potency [1] | Potency [2] | outcome [3] | Potency [4] | Potency [5] | outcome [6] | max response [7] -5.37%

CC12CCC(C1)C(C)(C)C2O (centres undefined)
inactive: outcome [9] | outcome [3] | Potency [5] | outcome [6]

c1ccc(B(c2ccccc2)c2ccccc2)cc1
inactive: Potency [2] | outcome [3] | Potency [4] | outcome [6] | Potency [8]

N#CCC(=O)NN
inactive: Potency [1] | Potency [2] | outcome [3] | Potency [5] | outcome [6] | max response [7] 1.05%

CC(=O)O[C@@H]1CC2CCC1(C)C2(C)C (some centres undefined)
inactive: Potency [1] | Potency [2] | outcome [3] | Potency [4] | Potency [5] | max response [7] 5.83% | Potency [8]

CCCCCc1cccc(=O)o1
inactive: Potency [1] | Potency [2] | outcome [3] | Potency [5] | max response [7] -0.0336%

O=C1OCCO1
inactive: Potency [1] | Potency [2] | outcome [3] | Potency [5] | outcome [6] | max response [7] 1.36% | Potency [8]
active: Potency [4] 0.291 µM

CC(C)CO
inactive: Potency [1] | Potency [2] | outcome [3] | Potency [5] | outcome [6] | max response [7] -4.29%

N[C@@H](Cc1ccc(O)cc1)C(=O)O
inactive: activity change, negative = cytotoxic [1] -0.171% [at 6.97 µM] | cytotoxicity [2] 1.14% [at 6.97 µM] | activity change, negative = cytotoxic [3] 1.47% [at 6.97 µM] | activity change, negative = cytotoxicity [5] 0.747% [at 6.97 µM] | viability change, negative = cytotoxic [6] 0.728% [at 6.97 µM] | max response [7] -1.3% | activity change [8] 2.02% [at 6.97 µM, stronger effect = higher value]

O=C(O)CONC(=O)c1ccccc1
inactive: Potency [1] | Potency [2] | outcome [3] | Potency [4] | Potency [5] | outcome [6] | max response [7] 1.73% | Potency [8]

Cc1c(N)cccc1Cl
inactive: Potency [1] | Potency [2] | outcome [3] | Potency [4] | Potency [5] | outcome [6] | max response [7] 5.05%

CCCCCCCCCOC(=O)CCCCC(=O)OCCCCCCC
active: Potency [2] 43.6 µM | Potency [4] 24.5 µM
inactive: Potency [1] | outcome [3] | Potency [5] | outcome [6] | max response [7] 0.901%

CC(=O)O[C@H]1C[C@@H]2CC[C@@]1(C)C2(C)C
inactive: Potency [1] | Potency [2] | outcome [3] | Potency [5] | outcome [6] | max response [7] 4.28% | Potency [8]

OCC(O)CN1CCN(c2ccccc2)CC1 (centres undefined)
inactive: Potency [1] | Potency [2] | outcome [3] | Potency [4] | Potency [5] | outcome [6] | max response [7] 1.76% | Potency [8]

O=C1c2ccccc2C(=O)c2cc(Cl)ccc21
inactive: activity change, negative = cytotoxic [1] -1.41% [at 6.97 µM] | cytotoxicity [2] -6.57% [at 6.97 µM] | activity change, negative = cytotoxic [3] -4.67% [at 6.97 µM] | cytotoxicity increase [4] -5.31% [at 6.97 µM] | activity change, negative = cytotoxicity [5] 4.83% [at 6.97 µM] | viability change, negative = cytotoxic [6] 0.0863% [at 6.97 µM] | max response [7] 3.12% | activity change [8] -1.14% [at 6.97 µM, stronger effect = higher value]

C[C@]12CCC(=O)C=C1CC[C@H]1[C@@H]3CC[C@](O)(C(=O)CO)[C@@]3(C)C[C@H](O)[C@@]12F
inactive: Potency [1] | Potency [2] | outcome [3] | Potency [4] | Potency [5] | outcome [6] | max response [7] -26.1% | Potency [8]

CCCc1ccc(O)cc1
inactive: Potency [1] | Potency [2] | outcome [3] | Potency [4] | Potency [5] | outcome [6] | max response [7] 6.55%

COC(=O)c1ccccc1C(=O)O
inactive: Potency [1] | Potency [2] | outcome [3] | Potency [4] | Potency [5] | outcome [6] | max response [7] -0.818% | Potency [8]

C=CCCCC
inactive: Potency [1] | Potency [2] | outcome [3] | Potency [4] | Potency [5] | outcome [6] | max response [7] 10.8% | Potency [8]

CCOc1ccccc1OCC1CNCCO1 (centres undefined)
inactive: Potency [1] | Potency [2] | outcome [3] | Potency [5] | outcome [6] | max response [7] 2.19% | Potency [8]

CN1C[C@@H]2C[C@H]1CN2c1cc2c(cc1F)c(=O)c(C(=O)O)cn2C1CC1
inactive: activity change, negative = cytotoxic [1] 9.47% [at 15.8 µM] | cytotoxicity [2] -0.324% [at 15.8 µM] | activity change, negative = cytotoxic [3] 1.94% [at 15.8 µM] | cytotoxicity increase [4] -7.03% [at 15.8 µM] | activity change, negative = cytotoxicity [5] 1.79% [at 15.8 µM] | viability change, negative = cytotoxic [6] 8.97% [at 15.8 µM] | max response [7] 11.1% | activity change [8] -6.09% [at 15.8 µM, stronger effect = higher value]

OC[C@H]1O[C@@H](O[C@@H]2[C@@H](CO)O[C@](O)(CO)[C@H]2O)[C@H](O)[C@@H](O)[C@H]1O
inactive: Potency [1] | Potency [2] | outcome [3] | Potency [4] | Potency [5] | outcome [6] | max response [7] 1.5% | Potency [8]

CCN(CC)CCN
inactive: Potency [1] | Potency [2] | outcome [3] | Potency [4] | Potency [5] | outcome [6] | max response [7] 2.52% | Potency [8]
